Reference: PubChem BioAssay AID1159580 (chemical genetic matrix, 2015)
Values joined by “and” are separate entries in the source; they are usually repeats but may differ in a detail not shown here. Equal entries are not always repeated. In all, about 5,500 compounds went through this assay and about 2,000 (36%) were called active. Inconclusive results (about 18%) are left out. No stated cut-off is given here; in the data, active means normalized growth mostly below about 0.91 (no sharp cut-off); inconclusive means no clear call, values can overlap the other calls; inactive means mostly above about 0.92. The list shows a part of the results.

Test: chemical genetic growth profiling, strain panel (AID 1159580);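 further: tested at 20 µM; growth read once vehicle control cultures reached saturation at 30 °C; 1 = growth at the plate median or of vehicle wells; lower values mean less growth of the strain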
Settings: S. cerevisiae deletion strains, growth OD

Measured: normalized growth

COc1cc(OC)c2c(c1)O[C@H](c1ccc(OC)c(OC)c1)[C@@H](O)C2
inactive: locus YAL021C, strain ccr4, hits give low values 1.01 | locus YAL026C, strain drs2, hits give low values 0.961 | locus YAL030W, strain snc1, hits give low values 0.998 | locus YBL061C, strain skt5, hits give low values 0.989 | locus YBR009C, strain hhf1, hits give low values 1 | locus YBR021W, strain FUR4, hits give low values 1.06 | locus YBR023C, strain chs3, hits give low values 1 | locus YBR171W, strain sec66, hits give low values 0.971 | locus YBR229C, strain ROT2, hits give low values 1.01 | locus YBR231C, strain swc5, hits give low values 0.981 | locus YBR279W, strain paf1, hits give low values 1 | locus YCL011C, strain gbp2, hits give low values 0.986 | locus YCL016C, strain dcc1, hits give low values 1.02 | locus YCL029C, strain bik1, hits give low values 1.02 | locus YCL061C, strain MRC1, hits give low values 0.996 | locus YCL069W, strain vba3, hits give low values 0.968 | locus YCR088W, strain abp1, hits give low values 0.984 | locus YDL005C, strain med2, hits give low values 0.985 | locus YDL035C, strain GPR1, hits give low values 1.04 | locus YDL040C, strain nat1, hits give low values 0.992 | locus YDL074C, strain BRE1, hits give low values 1.11 | locus YDL101C, strain DUN1, hits give low values 1.02 | locus YDL134C, strain PPH21, hits give low values 1.09 | locus YDL185W, strain tfp1, hits give low values 1.03 | locus YDL192W, strain arf1, hits give low values 1 | locus YDR001C, strain nth1, hits give low values 0.989 | locus YDR069C, strain doa4, hits give low values 0.976 | locus YDR101C, strain arx1, hits give low values 0.99 | locus YDR137W, strain rgp1, hits give low values 0.949 | locus YDR159W, strain sac3, hits give low values 0.95 | locus YDR162C, strain NBP2, hits give low values 1.03 | locus YDR195W, strain ref2 0.976 | locus YDR297W, strain sur2, hits give low values 0.988 | locus YDR318W, strain mcm21, hits give low values 1.01 | locus YDR334W, strain swr1, hits give low values 0.977 | locus YDR335W, strain msn5, hits give low values 0.983 | locus YDR388W, hits give low values 1.03 | locus YDR392W, strain spt3, hits give low values 0.909 | locus YDR502C, strain sam2, hits give low values 1.02 | locus YEL003W, strain gim4, hits give low values 0.984 | locus YEL037C, strain rad23, hits give low values 0.985 | locus YEL061C, strain CIN8 (second series), hits give low values 0.976 | locus YER015W, strain faa2, hits give low values 1.01 | locus YER016W, strain bim1, hits give low values 0.992 | locus YER110C, hits give low values 0.998 | locus YER111C, strain swi4, hits give low values 0.994 | locus YER155C, strain BEM2 (second series), hits give low values 0.947 | locus YER155C, strain BEM2, hits give low values 1.01 | locus YER167W, strain BCK2, hits give low values 1.01 | locus YFR010W, strain ubp6, hits give low values 0.956 | locus YGL078C, strain dbp3, hits give low values 1.02 | locus YGL086W, strain mad1, hits give low values 1 | locus YGL167C, strain pmr1, hits give low values 1 | locus YGL173C, strain kem1, hits give low values 0.983 | locus YGL227W, strain vid30, hits give low values 0.982 | locus YGL240W, strain doc1, hits give low values 1 | locus YGL248W, strain PDE1, hits give low values 1.05 | locus YGL253W, strain hxk2, hits give low values 0.939 | locus YGR135W, strain pre9, hits give low values 1.05 | locus YGR252W, strain gcn5, hits give low values 1.08 | locus YHR013C, strain ard1, hits give low values 1.01 | locus YHR027C, strain rpn1, hits give low values 0.983 | locus YHR030C, strain SLT2, hits give low values 0.996 | locus YHR079C, strain IRE1 (second series), hits give low values 1.02 | locus YHR079C, strain IRE1, hits give low values 0.992 | locus YHR094C, strain hxt1, hits give low values 1.04 | locus YHR129C, strain ARP1, hits give low values 1.02 | locus YHR142W, strain chs7, hits give low values 0.993 | locus YHR200W, strain rpn10, hits give low values 1.02 | locus YIL066C, strain RNR3, hits give low values 1.03 | locus YIL073C, strain SPO22, hits give low values 1.09 | locus YIL125W, strain kgd1, hits give low values 0.99 | locus YIR030C, strain dcg1, hits give low values 1.01 | locus YJL092W, strain hpr5, hits give low values 0.985 | locus YJL095W, strain BCK1 (second series), hits give low values 0.971 | locus YJL095W, strain BCK1, hits give low values 1.1 and 0.993 | locus YJL115W, strain asf1, hits give low values 0.994 | locus YJL129C, strain trk1, hits give low values 0.965 | locus YJL134W, strain LCB3, hits give low values 1.01 | locus YJL154C, strain vps35, hits give low values 0.983 | locus YJL164C, strain tpk1, hits give low values 1.02 | locus YJL166W, strain qcr8, hits give low values 0.984 | locus YJL168C, strain set2, hits give low values 1.01 | locus YJL187C, strain SWE1 (second series), hits give low values 1.03 | locus YJL187C, strain SWE1, hits give low values 0.988 | locus YJR043C, strain POL32, hits give low values 1.04 | locus YJR066W, strain TOR1, hits give low values 0.941 | locus YKL009W, strain mrt4, hits give low values 1.05 | locus YKL068W, hits give low values 1.01 | locus YKL085W, strain MDH1 (second series), hits give low values 1.02 | locus YKL085W, strain MDH1, hits give low values 1.02 | locus YKL160W, strain elf1, hits give low values 1.02 | locus YKL190W, strain CNB1, hits give low values 1.01 | locus YKR001C, strain vps1, hits give low values 1.04 | locus YKR026C, strain gcn3, hits give low values 0.975 | locus YKR091W, strain srl3, hits give low values 0.996 | locus YLL001W, strain dnm1, hits give low values 0.972 | locus YLL026W, hits give low values 0.996 | locus YLL041C, strain sdh2, hits give low values 0.993 | locus YLR027C, strain aat2, hits give low values 0.994 | locus YLR039C, strain RIC1, hits give low values 1.15 | locus YLR058C, strain SHM2, hits give low values 1.02 | locus YLR102C, strain apc9, hits give low values 1.01 | locus YLR113W, strain HOG1, hits give low values 0.971 | locus YLR221C, strain rsa3, hits give low values 0.953 | locus YLR258W, strain gsy2, hits give low values 0.99 | locus YLR262C, strain YPT6 (second series), hits give low values 0.956 | locus YLR268W, strain sec22, hits give low values 1.02 | locus YLR320W, strain mms22, hits give low values 0.979 | locus YLR330W, strain CHS5, hits give low values 1.03 | locus YLR342W, strain FKS1, hits give low values 0.997 | locus YLR357W, strain rsc2, hits give low values 0.989 | locus YLR370C, strain arc18, hits give low values 0.97 | locus YLR371W, strain rom2, hits give low values 1.05 | locus YLR384C, strain iki3, hits give low values 1.01 | locus YLR418C, strain cdc73, hits give low values 1.09 | locus YML016C, strain PPZ1, hits give low values 1.01 | locus YML032C, strain rad52, hits give low values 1.01 | locus YML120C, strain ndi1, hits give low values 1.01 | locus YML124C, strain tub3, hits give low values 1 | locus YMR058W, strain fet3, hits give low values 0.981 | locus YMR078C, strain ctf18, hits give low values 1.03 | locus YMR125W, strain sto1, hits give low values 0.982 | locus YMR129W, hits give low values 0.999 | locus YMR205C, strain PFK2, hits give low values 1.03 | locus YMR223W, strain ubp8, hits give low values 1.01 | locus YMR231W, strain pep5, hits give low values 0.973 | locus YMR263W, strain SAP30, hits give low values 1.01 | locus YMR307W, strain GAS1, hits give low values 1.22 | locus YNL067W, strain RPL9B, hits give low values 1.02 | locus YNL071W, strain lat1, hits give low values 0.989 | locus YNL153C, strain GIM3, hits give low values 1.03 | locus YNL183C, strain NPR1, hits give low values 0.931 | locus YNL209W, strain ssb2, hits give low values 1.01 | locus YNL233W, strain BNI4, hits give low values 1.07 | locus YNL248C, strain rpa49, hits give low values 0.968 | locus YNL250W, strain rad50, hits give low values 1.03 | locus YNL271C, strain bni1, hits give low values 1.01 | locus YNL298W, strain CLA4, hits give low values 1.03 | locus YNL307C, strain MCK1, hits give low values 1.03 | locus YNL322C, strain KRE1 (second series), hits give low values 1.01 | locus YNR049C, strain mso1, hits give low values 0.988 | locus YNR052C, strain pop2, hits give low values 1.04 | locus YOL006C, strain TOP1, hits give low values 1.3 | locus YOL012C, strain htz1 1.07 | locus YOL147C, strain pex11, hits give low values 1.01 | locus YOR001W, strain rrp6, hits give low values 0.925 | locus YOR061W, strain CKA2, hits give low values 1.02 | locus YOR069W, strain VPS5, hits give low values 1.01 | locus YOR070C, strain gyp1, hits give low values 1.01 | locus YOR080W, strain dia2, hits give low values 0.971 | locus YOR083W, strain WHI5, hits give low values 1.03 | locus YOR106W, strain vam3, hits give low values 1.03 | locus YOR136W, strain idh2, hits give low values 1.01 | locus YOR144C, strain elg1, hits give low values 1 | locus YOR184W, strain ser1, hits give low values 1 | locus YOR231W, strain MKK1, hits give low values 1 | locus YOR265W, strain rbl2, hits give low values 0.988 | locus YOR270C, strain vph1, hits give low values 0.969 | locus YOR290C, strain snf2, hits give low values 0.994 | locus YOR316C, strain cot1, hits give low values 1.03 | locus YPL051W, strain arl3, hits give low values 0.985 | locus YPL078C, strain atp4, hits give low values 1.03 | locus YPL106C, strain sse1, hits give low values 1.05 | locus YPL240C, strain hsp82, hits give low values 0.992 | locus YPL256C, strain CLN2, hits give low values 0.958 | locus YPR119W, strain clb2, hits give low values 0.999 | locus YPR141C, strain kar3, hits give low values 1.01 | locus YPR163C, strain tif3, hits give low values 1.01 | locus YPR167C, strain met16, hits give low values 1.03 | strain wtn01, hits give low values 0.997
